# From PubChem
# Only a selection was taken, and hits are over-represented in it overall.
# LASV entry inh: Lassa virus entry inhibition | Lassa virus pseudotype entry inhibition, cell reporter | Potency, µM (top dose mostly 37.9 µM), actives largely listed as inhibitors | 300,000 tested, 1.2% active; calls by dose curve; tested in HEK293 cells; also: nearly all actives have a fitted effect of over 50% in size
# VACV mCherry inh: inhibitors of vaccinia virus infection (mCherry reporter signal). Vaccinia virus mCherry reporter infection, fluorescence. Potency, µM (series often up to 36.5 µM), most hits filed as inhibitors. 310,000 tested, 0.63% active. AID 720579; calls by dose curve; tested in A549 cells; also: nearly all actives have a fitted effect of over 35% in size
# MARV entry inh: blocks Marburg virus binding to or entry into cells; Marburg virus pseudotyped entry inhibition, cell reporter; Potency, µM (top dose mostly 37.8 µM), actives largely listed as inhibitors; 300,000 tested, 1.8% active; AID 540276; calls by dose curve; tested in HEK293 cells
# Shiga inhibitor: inhibitors of Shiga toxin in Vero cells; Vero cells, Shiga toxin protein synthesis inhibition reporter; inhibition, % at 38.7 µM; 290,000 tested, 9.2% active; AID 2315; in the data active = inhibition mostly above about 28%, no sharp cut-off; inactive = mostly below about 43%
# VACV Venus inh: inhibitors of vaccinia virus (Venus reporter); 330,000 tested, 0.46% active; AID 720580; Potency, µM (titrated, usually from 36.5 µM), usual class: inhibitors; Vaccinia virus Venus reporter expression, fluorescence; calls by dose curve; tested in A549 cells; also: nearly all actives have a fitted effect of over 30% in size
# Cycloheximide cs: counter-screen for Shiga toxin inhibitors: cycloheximide protein synthesis inhibition; 300,000 tested, 12% active; cell reporter, cycloheximide protein synthesis inhibition counterscreen; max response, %; in the data active = max response mostly above about 13%, no sharp cut-off; inactive = mostly below about 14%; also: read at 38.3 µM for the half of the compounds with a filed dose
# A number is an active result; . = inactive; ? = inconclusive; / = no result given; + = active, no number.
SMILES,LASV entry inh,VACV mCherry inh,MARV entry inh,Shiga inhibitor,VACV Venus inh,Cycloheximide cs
COc1ccc(CC(=O)NC(C)c2nnc(SCC(=O)c3ccc(Br)cc3)n2C)cc1 (stereo not drawn),.,.,.,.,.,.
CCN(c1ccccc1)S(=O)(=O)c1ccc(OC)c(NC(=O)C2=NN(c3ccccc3)C(=O)CC2)c1,0.32µM,.,?,/,.,/
O=C(Nc1cn(-c2ccccc2)nc1-c1ccc(Cl)cc1)c1ccccc1,.,.,?,.,.,.
CCCCC(=O)OCc1cc(=O)n2nc(C3CCCCC3)sc2n1,.,.,/,/,.,/
O=C(N/N=C/c1ccc(Cl)cc1)C1CC12CCC2 (stereo not drawn),?,.,.,133,.,53
Cc1ccc(Cl)cc1N1CCN(C(=O)c2cn(C)c3ccc(S(=O)(=O)N4CCCCC4)cc3c2=O)CC1,.,.,.,/,.,/
NC(N)=NN=C1CCCCCCCCCCC1,.,.,?,.,.,.
O=C(NN=Cc1cccc(O)c1O)c1ccccc1,/,10µM,/,/,?,/
CCOC(=O)c1sc(=S)n(C)c1NC(=O)c1ccc(C(C)(C)C)cc1,?,.,14µM,.,.,.
Cc1cccc(C(=O)NC2CC3CCCC(C2)N3Cc2ccccc2)c1 (stereo not drawn),.,.,3.16µM,.,.,.
COc1ccc(-c2[nH]ncc2C(=O)NCc2cccc(Cl)c2)cc1,/,.,.,/,.,/
CN(C)S(=O)(=O)N1CCC(c2ccc(F)cc2)C(COc2ccc3c(c2)OCO3)C1 (stereo not drawn),?,.,2.8µM,.,.,.
Cc1ccc2cc3cc(C(=O)NCCCN4CCCC4)oc3nc2c1,/,/,/,.,/,.
Cc1cc(C(=O)COC(=O)c2ccc([N+](=O)[O-])o2)c(C)n1CC1CCCO1 (stereo not drawn),.,.,.,123.0,.,49.4
CCOC(=O)Cc1c(C)nc2c(-c3ccc(Cl)cc3)c(C)[nH]n2c1=O,?,.,?,.,.,.
CCN(C(=O)Cn1cc(C(F)(F)F)ccc1=O)C1CCS(=O)(=O)C1 (stereo not drawn),/,.,/,/,.,/
COc1ccc2[nH]c(C(=O)NCCc3ccccc3)cc2c1,.,.,?,85,.,32
Cc1ccc(C2=NNC(C(O)C(O)C(O)C(C)O)S2)cc1 (stereo not drawn),.,.,?,106.9,.,32.0
Cc1nc(NC(=O)c2ccccc2)sc1-c1csc(Nc2ccc(Cl)cc2Cl)n1,/,/,.,.,/,.
COc1cccc(-c2nnc(NC(=O)c3cccs3)s2)c1,.,.,?,.,.,.
COCCCN1C(=O)C(CC(=O)NC(c2ccccc2)c2ccccc2)CC(C(=O)N2CCCCCC2)=C1C (stereo not drawn),/,.,/,/,.,/
Cc1nn(CCCC(=O)Nc2ccccc2C(F)(F)F)c(=O)c2nn(-c3ccccc3)c(C)c12,.,.,/,/,.,/
COc1ccc(OC)c(NC(=O)CNC(=O)c2ccc([N+](=O)[O-])cc2)c1,/,/,/,.,/,.
CCOC(=O)c1c(NC(=O)c2cccs2)sc2c1CCCC2,.,.,.,.,.,.
O=C(Nc1nc(=O)n(C(=O)C2CC2)s1)c1ccccc1,.,.,?,.,.,26.8
SMILES,LASV entry inh,VACV mCherry inh,MARV entry inh,Shiga inhibitor,VACV Venus inh,Cycloheximide cs
O=C(Nc1sc2c(c1C(=O)O)CCCC2)c1ccccc1Cl,?,.,?,/,.,.
COc1ccc(C(CNC(=O)Nc2cccc(C)c2)N2CCN(C)CC2)cc1 (stereo not drawn),/,/,/,.,/,.
CCCCC(=O)Nc1cc([N+](=O)[O-])ccc1Cl,.,.,?,.,.,.
COc1ccc2cc3cc(C(=O)NCCC(C)C)oc3nc2c1,3.5µM,.,.,.,.,.
COc1ccc(OC)c(NC(=O)CCNC(=O)c2ccco2)c1,.,.,.,.,.,.
CCOC(=O)C1CCCN(C(=O)c2cnn(-c3ncc4c(n3)-c3ccccc3CC4)c2C)C1 (stereo not drawn),/,.,/,/,.,/
CC1CCC2(CC1)NC(=O)N(NC(=O)c1ccc(OC(C)C)cc1)C2=O (stereo not drawn),.,.,.,/,.,/
CC1CCc2nc(NC(=O)Nc3ccc4c(c3)OCO4)sc2C1 (stereo not drawn),?,?,?,91.1,?,44.7
CCN(CC)C(=O)[C@H]1C[C@H](CC(=O)NC/C=C(\C)CCC=C(C)C)C(=O)N2CCc3c([nH]c4cc(-c5ccco5)ccc34)[C@]12C,/,?,/,/,13µM,/
COc1ccc(NC(=O)CN(C)C(=O)Cn2c(=O)oc3ccccc32)cc1,?,.,.,/,.,/
COc1ccc(-n2c(N)c(C#N)c3ccc([N+](=O)[O-])cc3c2=O)cc1,.,.,.,+,.,.
O=C(/C=C/Nc1ccc(F)cc1F)c1cccs1,1.41µM,.,?,48.7,.,46.3
CC1=CCC(COC(=O)Nc2ccccc2)CC1 (stereo not drawn),?,/,.,82,.,51
COc1cc(OC)cc(C(=O)NCC(=O)OCc2nc3ccccc3s2)c1,.,.,?,113,.,36
C[C@@]12CCC3c4ccc(OS(=O)(=O)O)cc4CCC3C1CCC2O (stereo partly drawn),/,.,/,/,.,/
